PubChem BioAssay (EPA / NIEHS)
Active and inactive are the calls of the source. How the source made its calls: active means hit-call score of the fitted dose curve at least 0.9, where 1 is the maximum; inactive means score below 0.9.

Key:
[1] = APR_HepG2_CellCycleArrest_24hr: Apredica 24-hour HepG2 Assay for Cell Cycle Arrest (AID 2282905); conditions: imaging, actives raise or lower the signal;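 further: cell cycle arrest scored as ratio of 2N to 4N nuclear DNA content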
How it was run: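 HepG2 cells were exposed to compounds at 0.39–200 uM (ten concentrations, duplicate) in 0.5% v/v DMSO for 24 hr. After formaldehyde fixation and Triton permeabilization, Hoechst 33342-stained nuclei were imaged at 20x; DNA content was quantified, with bidirectional fitting against DMSO.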

[2] = APR_HepG2_StressKinase_1hr: Apredica 1-hour HepG2 Assay for Stress Kinase (AID 2282906); conditions: HepG2 stress kinase (phospho-c-Jun) imaging, actives raise or lower the signal
How it was run: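 HepG2 cells dosed 0.39-200 uM (0.5% DMSO) for 1 h, then formaldehyde-fixed. Stress kinase read by phospho-c-Jun immunofluorescence using high-content imaging; bidirectional fit vs DMSO.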

[3] = APR_HepG2_NuclearSize_24hr: Apredica 24-hour HepG2 Assay for Nuclear Size (AID 2282907); conditions: high-content imaging, actives raise or lower the signal
How it was run: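 HepG2 human liver cells were exposed for 24 hr to compounds at 0.39–200 uM (ten concentrations, duplicate) in 0.5% v/v DMSO. They were then formaldehyde-fixed, Triton-permeabilized and Hoechst 33342-stained, and nuclear diameter was imaged at 20x. Bidirectional fits were made against DMSO.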

[4] = APR_HepG2_CellLoss_24hr: Apredica 24-hour HepG2 Assay for Cell Loss (AID 2282908); conditions: high-content imaging;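 on AC50: fit in both directions so a hit may be cell loss or gain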
How it was run: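 Compounds were tested at 0.39–200 uM in duplicate with 0.5% v/v DMSO final. Cells were then fixed in 3.7% formaldehyde, Hoechst 33342 nuclei were imaged at 20x by HCS, and cell number was fitted bidirectionally against DMSO.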

[5] = APR_HepG2_MicrotubuleCSK_24hr: Apredica 24-hour HepG2 Assay for Microtubule CSK Stabilty (AID 2282909); conditions: HepG2 microtubule cytoskeleton imaging, actives raise or lower the signal
How it was run: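 HepG2 cells exposed 24 h to compounds at 0.39–200 uM (duplicate, 0.5% v/v DMSO final), then fixed, permeabilized and immunostained for alpha-tubulin with Hoechst 33342. Cytoskeleton imaged at 20x; bidirectional fit versus DMSO baseline.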

[6] = APR_HepG2_MitoticArrest_24hr: Apredica 24-hour HepG2 Assay for Mitotic Arrest (AID 2282910); conditions: high-content imaging, actives raise or lower the signal
How it was run: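 HepG2 cells, 24 h exposure at 0.39-200 uM (10 concentrations, duplicate, 0.5% DMSO). Fixed, stained for phospho-histone H3 with Hoechst; imaged by high-content microscopy, bidirectional fit versus DMSO.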

[7] = APR_HepG2_MitoMembPot_24hr: Apredica 24-hour HepG2 Assay for Mitochondrial Membrane Potential (AID 2282911); conditions: imaging, actives raise or lower the signal
How it was run: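 Cells are dosed for 24 hr across 0.39 to 200 uM with solvent held at 0.5% DMSO. They are then stained with 250 nM MitoTracker Red CMXRos for 30 min, fixed in 3.7% formaldehyde and imaged.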

[8] = APR_HepG2_MitoMass_24hr: Apredica 24-hour HepG2 Assay for Mitochondrial Mass (AID 2282912); conditions: high-content imaging, actives raise or lower the signal
How it was run: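 Human HepG2 liver cells were exposed for 24 hr to compounds at 0.39–200 uM (duplicates, 0.5% v/v DMSO final). They were stained live with 250 nM MitoTracker Red CMXRos for 30 min, fixed in 3.7% formaldehyde, and imaged by HCS fluorescence; signals were fitted bidirectionally against DMSO.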

[9] = APR_HepG2_p53Act_24hr: Apredica 24-hour HepG2 Assay for p53 Activation (AID 2282913); conditions: high-content imaging, actives raise or lower the signal;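 further: p53 protein immunofluorescence averaged per cell in HepG2 with Hoechst nuclei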
How it was run: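 Human HepG2 liver cells; 24 hr cpd treatment, 0.39–200 uM, 0.5% DMSO final. Fixed in 3.7% formaldehyde, permeabilized with 0.5% Triton X-100, stained with anti-p53/Cy5 plus Hoechst 33342. Six images per well at 20x; gain or loss vs DMSO.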

[10] = APR_HepG2_CellCycleArrest_72hr: Apredica 72-hour HepG2 Assay for Cell Cycle Arrest (AID 2282914); conditions: high-content imaging, actives raise or lower the signal
How it was run: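 Read-out is Hoechst-stained nuclear DNA content measured by automated fluorescence imaging (20x, six images per well), fitted in both directions relative to DMSO. Human HepG2 liver cells received 0.39–200 uM compound for 72 hr at 0.5% v/v DMSO.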

[11] = APR_HepG2_CellLoss_72hr: Apredica 72-hour HepG2 Assay for Cell Loss (AID 2282915); conditions: high-content imaging
How it was run: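 HepG2 cells exposed 72 h to compound at 0.39–200 uM (10 concentrations, duplicate) in 0.5% DMSO. Fixed with 3.7% formaldehyde and Hoechst 33342-stained. Imaged at 20x; nuclear count gives cell number, fitted bidirectionally versus DMSO.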

[12] = APR_HepG2_P-H2AX_72hr: Apredica 72-hour HepG2 Assay for H2AX Phosphorylation (AID 2282916); conditions: imaging, actives raise or lower the signal;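 further: phospho-histone H2A.x immunostain intensity per cell marking DNA damage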
How it was run: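 HepG2 human liver cells were exposed for 72 hr to compounds at 0.39–200 uM (10 concentrations, duplicate per plate) in 0.5% v/v DMSO. Fixed, permeabilized cells were immunolabeled for phospho-histone H2A.x with Hoechst 33342 and imaged by HCS fluorescence; bidirectional fit versus DMSO.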

[13] = APR_HepG2_MitoMembPot_72hr: Apredica 72-hour HepG2 Assay for Mitochondrial Membrane Potential (AID 2282917); conditions: imaging, actives raise or lower the signal
How it was run: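 HepG2 cells dosed 72 hr with compound at 0.39–200 uM in duplicate, 0.5% v/v DMSO final. Mitochondria stained with 250 nM MitoTracker Red CMXRos for 30 min before formaldehyde fixation, imaged by high-content fluorescence; bidirectional fit versus DMSO.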

[14] = APR_HepG2_MitoticArrest_72hr: Apredica 72-hour HepG2 Assay for Mitotic Arrest (AID 2282918); conditions: high-content imaging, actives raise or lower the signal
How it was run: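 Read-out is phospho-histone H3 immunofluorescence with Hoechst nuclear segmentation, imaged at 20x. Human HepG2 liver cells received ten concentrations (0.39–200 uM, final DMSO 0.5% v/v) for 72 hr before fixation. Gain or loss of signal was fitted relative to DMSO.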

[15] = APR_HepG2_MicrotubuleCSK_72hr: Apredica 72-hour HepG2 Assay for Microtubule CSK Stabilty (AID 2282919); conditions: HepG2 microtubule cytoskeleton, high-content imaging, actives raise or lower the signal
How it was run: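 HepG2 cells were exposed 72 hr to compound at 0.39–200 uM in duplicate (0.5% DMSO final), then fixed and permeabilized. Alpha-tubulin immunofluorescence was imaged by high-content microscopy, with bidirectional fitting against DMSO and taxol as positive control.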

[16] = APR_HepG2_P-H2AX_24hr: Apredica 24-hour HepG2 Assay for H2AX Phosphorylation (AID 2282920); conditions: high-content imaging, actives raise or lower the signal
How it was run: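 HepG2, 24 hr, cpd 0.39–200 uM (10 conc, duplicate), DMSO 0.5% v/v final. Fix 3.7% formaldehyde, Triton X-100 permeabilize, anti-phospho-H2A.x 1:200 + Hoechst 2 ug/mL. Imaged, bidirectional fit vs DMSO.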

[17] = APR_HepG2_StressKinase_72hr: Apredica 72-hour HepG2 Assay for Stress Kinase (AID 2282921); conditions: HepG2 stress kinase (phospho-c-Jun) imaging, actives raise or lower the signal
How it was run: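 Cells were exposed for 72 h to ten concentrations (0.39–200 uM, duplicate) at 0.5% v/v DMSO final, then fixed with 3.7% formaldehyde, permeabilized and immunostained for phospho-c-Jun (Cy3 secondary) with Hoechst nuclear counterstain.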

[18] = APR_HepG2_StressKinase_24hr: Apredica 24-hour HepG2 Assay for Stress Kinase (AID 2282922); conditions: HepG2 stress kinase (phospho-c-Jun) imaging, actives raise or lower the signal
How it was run: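 HepG2 cells exposed 24 h to 0.39–200 uM compound in duplicate (0.5% v/v DMSO final). Cells fixed in 3.7% formaldehyde, permeabilized and immunostained for phospho-c-Jun; read by high-content fluorescence imaging, fitted bidirectionally against DMSO.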

[19] = APR_HepG2_p53Act_72hr: Apredica 72-hour HepG2 Assay for p53 Activation (AID 2282923); conditions: high-content imaging, actives raise or lower the signal;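 further: average cellular p53 protein immunofluorescence intensity in HepG2 cells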
How it was run: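 Cells were dosed for 72 hr with compounds at 0.39–200 uM in duplicate (final DMSO 0.5% v/v), then fixed in 3.7% formaldehyde, permeabilized with Triton X-100 and immunostained for p53 (Cy5) with Hoechst 33342 nuclear counterstain.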

[20] = APR_HepG2_MitoMass_72hr: Apredica 72-hour HepG2 Assay for Mitochondrial Mass (AID 2282924); conditions: high-content imaging, actives raise or lower the signal;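 further: MitoTracker Red CMXRos stain intensity per cell imaged as mitochondrial mass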
How it was run: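 HepG2 cells dosed 72 hr at 0.39–200 uM (0.5% DMSO), in duplicate. MitoTracker Red CMXRos 250 nM loaded 30 min before formaldehyde fixation; high-content fluorescence imaging, bidirectional fit versus DMSO.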

Measured: AC50

N#Cc1nn(-c2c(Cl)cc(C(F)(F)F)cc2Cl)c(N)c1S(=O)C(F)(F)F (centres undefined)
active: [1] 50.9 µM | [4] 96.2 µM | [5] 87.2 µM | [6] 100 µM | [10] 19.9 µM | [11] 63.1 µM | [12] 34.9 µM | [15] 179 µM | [16] 107 µM | [17] 105 µM
inactive: all other assays above

C#CCOS(=O)OC1CCCCC1Oc1ccc(C(C)(C)C)cc1 (centres undefined)
active: [1] 3.03 µM | [4] 7.2 µM | [5] 38.4 µM | [7] 6.31 µM | [10] 2.92 µM | [11] 3.12 µM | [13] 3.43 µM
not listed: [15]
inactive: all other assays above

C=CCC1=C(C)[C@@H](OC(=O)[C@@H]2[C@@H](C=C(C)C)C2(C)C)CC1=O
active: [4] 99.2 µM | [5] 55.9 µM | [11] 102 µM | [14] 67.4 µM | [16] 118 µM | [19] 107 µM
not listed: [15]
inactive: all other assays above

Oc1ccccc1-c1ccccc1
active: [1] 82.1 µM
not listed: [5] | [15]
inactive: all other assays above

CCNc1nc(Cl)nc(NCC)n1
not listed: [5] | [15]
inactive: all other assays above

CNC(=O)ON=CC(C)(C)SC
not listed: [5] | [15]
inactive: all other assays above

COc1cnc(OC)n2nc(NS(=O)(=O)c3c(OCC(F)F)cccc3C(F)(F)F)nc12
not listed: [5] | [15]
inactive: all other assays above

CC(Oc1ccc(Cl)cc1Cl)C(=O)O (centres undefined)
not listed: [5] | [15]
inactive: all other assays above

CCOP(=S)(OCC)SCn1c(=O)oc2cc(Cl)ccc21
active: [10] 85 µM | [11] 61.4 µM | [15] 99.8 µM
not listed: [5]
inactive: all other assays above

CCCCOC(=O)c1ccccc1C(=O)OCCCC
not listed: [5] | [15]
inactive: all other assays above

CCNc1nc(Cl)nc(NC(C)C)n1
not listed: [5] | [15]
inactive: all other assays above

N#Cc1cc(Br)c(O)c(Br)c1
active: [7] 89.4 µM | [10] 100 µM | [11] 101 µM
not listed: [5] | [15]
inactive: all other assays above

COP(N)(=O)SC (centres undefined)
not listed: [5] | [15]
inactive: all other assays above
